Measurements published in PubChem BioAssay AID651616 (The Scripps Research Institute Molecular Screening Center, 2012).
The campaign covered roughly 5,600 compounds. About 4,400 (79%) were called active. So high a share suggests a set chosen from earlier hits. The list is a sample of the results. Unmarked numbers belong to inactive results. Rule as the data show it: active = inhibition above about 27%; inactive = the rest.

These compounds were tested against Fructose-bisphosphate aldolase (Mycobacterium tuberculosis (strain ATCC 25618 / H37Rv)) (UniProt P9WQA3) (assay: M. tuberculosis aldolase blockers, biochemical, fluorescence, strain H37Rv, confirmation (AID 651616;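 also: 0% = vehicle wells and 100% = reference inhibitor wells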)). Details: purified M. tuberculosis FBA, fluorescence read-out, at 1 µM, stronger effect = higher value.
Sequence of Fructose-bisphosphate aldolase (Mycobacterium tuberculosis (strain ATCC 25618 / H37Rv)) (P9WQA3 whole entry, looked up): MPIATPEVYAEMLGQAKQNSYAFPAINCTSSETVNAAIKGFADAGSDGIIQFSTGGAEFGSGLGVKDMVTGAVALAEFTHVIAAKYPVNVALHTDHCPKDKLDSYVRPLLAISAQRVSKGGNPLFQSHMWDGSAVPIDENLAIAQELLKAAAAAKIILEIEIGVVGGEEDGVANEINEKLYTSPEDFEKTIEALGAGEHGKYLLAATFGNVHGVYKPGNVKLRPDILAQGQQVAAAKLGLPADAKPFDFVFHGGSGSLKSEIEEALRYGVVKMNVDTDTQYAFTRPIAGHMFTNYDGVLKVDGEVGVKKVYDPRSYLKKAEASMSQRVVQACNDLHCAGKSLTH

SMILES	inhibition
CCOc1ccccc1C1CC(c2ccccc2)Nc2nc(N)nn21 (configuration not stated)	185% (active)
O=C(Nc1cccc2ccccc12)N1CCN(Cc2ccc3c(c2)OCO3)CC1	72.6% (active)
COc1cc(/C=C/c2ccc(/C=C/c3cc(OC)c(OC)c(OC)c3)cc2)cc(OC)c1OC	27.4% (active)
Cc1coc2c1c(C)cc1oc(=O)c(CC(=O)NCC(=O)N[C@H](C(=O)O)C(C)C)c(C)c12	52.1% (active)
CCc1cc(=O)oc2c(C)c(OCC(=O)N3CC[C@@]4(O)CCCC[C@H]4C3)ccc12	130% (active)
O=C(NCCN1CCN(Cc2ccccc2)CC1)c1cc2c(=O)[nH]c3ccccc3c2s1	133% (active)
Cc1ccc(NC(=O)CN(C)C(=O)COC(=O)c2nccnc2N)cc1	4.29%
CN(C)Cc1c(O)ccc2c(=O)c(-c3ccccc3Cl)coc12	9.64%
COc1ccc2oc(=O)c(C(=O)N3CCCC3)cc2c1	113% (active)
OC[C@@H]1CN(Cc2cccs2)C[C@H](n2cnc3c(Nc4ccccc4)ncnc32)O1	90.6% (active)
CCN(C(=O)Nc1cccc2ccccc12)c1ccccc1	164% (active)
Cc1ccc(Cn2c(C)nc3c(c2=O)c2nc4ccccc4nc2n3Cc2ccco2)cc1	55% (active)
COCCN(CCOC)c1nc(N)c2c(N)nc3c(c2c1C#N)CC(=O)N3Cc1ccc(Cl)cc1	89.8% (active)
CCc1c(C)nc2cc(C)[nH]n2c1=O	45.6% (active)
O=C1C(=O)N(c2ccccc2)C(c2ccccc2)C1c1ccccc1 (configuration not stated)	13.8%
COCc1cc(=O)n2[nH]c(C)c(-c3ccccc3)c2n1	50.6% (active)
CC(C)(C)C(=O)Nc1cccc(-c2ccc[nH]2)n1	76.9% (active)
C=CCn1cc(-c2cccc(C(F)(F)F)c2)cc(C#N)c1=O	0.59%
CC1=CC2=NC(=O)CC(C)(C(=O)N(CC(=O)NC(C)(C)C)Cc3ccccc3)N2C=C1 (configuration not stated)	4.13%
Nc1ccccc1-c1nc2ccncc2[nH]1	3.13%
CCN(CC)CCCNC(=O)c1cc2c(=O)[nH]c3ccc(C)cc3c2s1	137% (active)

SMILES	inhibition
COC(=O)c1c(-c2ccsc2)oc2ccc(-c3cc(OC)c(OC)c(OC)c3)cc12	2.75%
Cc1nc(NCCN)c(C#N)c2c1COC(C)(C)C2	88.6% (active)
Cc1nn(-c2ccccc2)nc1C(=O)OCC(=O)N1CCCCC1C (configuration not stated)	-2.48%
CCCCC(NS(=O)(=O)c1ccc(C)cc1)C(=O)Oc1ccc2c3c(c(=O)oc2c1)CCC3 (configuration not stated)	81.2% (active)
O=C1OCCN1C(=O)[C@H]1[C@H](c2ccc(F)cc2)C(c2ccccc2)=NN1c1ccc(Br)cc1	65.6% (active)
Fc1ccc(N2N=C(c3cccs3)CC2c2ccco2)c(F)c1 (configuration not stated)	1.22%
C#Cc1cc(N2CCN(C(=O)c3ccoc3)CC2)n2nc(-c3cccc(Cl)c3)cc2n1	85.9% (active)
Cc1nn(C)c(Oc2ccccc2)c1CCNS(=O)(=O)c1ccc(F)cc1	157% (active)
Cc1noc(C)c1COc1ccc2ccc(=O)oc2c1	55.1% (active)
CCOC(=O)Cc1c(C)nc2c(C#N)c(C)nn2c1C	63.7% (active)
CC(C)C1Nc2c(C(=O)O)cccc2C(Nc2ccccc2C(=O)O)C1(C)C (configuration not stated)	95.8% (active)
CC(C)(C)Nc1c(-c2cccs2)nc2ccccn12	146% (active)
COC(=O)c1c(C)c(C)nc(N)c1C#N	56.3% (active)
CC(=O)N1CCN(C(=O)c2cc(-c3ccc(Cl)s3)nc3ccccc23)CC1	12.6%
CCc1c(C)nc2cc(-c3cccs3)[nH]n2c1=O	26.8%
CCCCNc1c(-c2cccc(Sc3ccc(OC)cc3)c2)nc2ccccn12	35.1% (active)
CCOC(=O)c1c(-c2ccccc2)oc2ccc(OCC(=O)NN)cc12	108% (active)
Cc1cc(C)cc(NC(=O)CSc2ccccc2)c1	86.7% (active)
CCOC(=O)COc1nc(C)cc(C(F)(F)F)c1C#N	39.2% (active)
CN1C(=O)c2ccc(NC(=O)C3CCCCC3)cc2C1=O	2.86%
CC1(C(=O)NCc2ccc(F)c(F)c2)Cc2c(-c3ccc4c(c3)OCO4)ccnc2O1 (configuration not stated)	155% (active)

SMILES	inhibition
CCN1CCc2c(C#N)c(NCc3ccccc3)nc(NCCO)c2C1	175% (active)
CCOC(=O)Cn1c(=O)n(Cc2ccc(OC)cc2)c(=O)c2cccnc21	852% [above what the read-out allows, likely interference] (active)
COc1ccc2nc(-c3ccccn3)ccc2c1	116% (active)
CCCn1nc2cc(C(=O)NCc3ccccc3)ccc2c1OCC	-3.79%
COc1nc(N=C(N)N)nc2c(C)cccc12	108% (active)
CN(CCc1ccccn1)S(=O)(=O)c1ccc2c3c(cccc13)C(=O)N2	130% (active)
Cn1nc(-c2ccc(Cl)cc2)c2cc(C(=O)NCc3ccco3)sc21	47.8% (active)
O=C(Nc1ccc(-c2nnc(-c3ccccc3)o2)cc1)C1CCCO1 (configuration not stated)	1.4%
Oc1ccc(Br)cc1C=Nc1ccc2[nH]ncc2c1	79.1% (active)
O=C(Nc1cccc2ccccc12)N1CCC2(CC1)OCCO2	124% (active)
O=C(O)Cc1sc(-c2ccc(C(=O)O)cc2)nc1-c1ccccc1	-7.84%
CC(C)OCCCNc1ncnc2c1[nH]c1ccc(F)cc12	132% (active)
Cc1cc(=O)oc2c1ccc1ccccc12	88.8% (active)
O=C(NCCCN1CCOCC1)c1cnn2c(-c3ccccc3)cc(-c3ccccc3)nc12	96.2% (active)
COc1ccc(-c2cn3ccc(C)cc3n2)cc1	4.46%
Cc1cnc(C(=O)OCC(=O)N2CCc3ccccc32)cn1	108% (active)
CCCC/C=C/c1cccc2nncn12	68.8% (active)
N#CC1(Nc2ccc3c4c(cccc24)CC3)CCCCC1	119% (active)
N#Cc1c(N2CCCCC2)nc(N)c2c(N)nc(SCC(=O)O)cc12	11.2%
c1ccc(Cc2c(-c3ccco3)nc3c4ccccc4ccn23)cc1	137% (active)
